Targets with a hit are over-represented here; the source holds about 7,900 in all. About 0.6% of all pairs of compound and target were hits.

Chain of UniProt Q9UHB9 (Q9UHB9 whole entry, looked up): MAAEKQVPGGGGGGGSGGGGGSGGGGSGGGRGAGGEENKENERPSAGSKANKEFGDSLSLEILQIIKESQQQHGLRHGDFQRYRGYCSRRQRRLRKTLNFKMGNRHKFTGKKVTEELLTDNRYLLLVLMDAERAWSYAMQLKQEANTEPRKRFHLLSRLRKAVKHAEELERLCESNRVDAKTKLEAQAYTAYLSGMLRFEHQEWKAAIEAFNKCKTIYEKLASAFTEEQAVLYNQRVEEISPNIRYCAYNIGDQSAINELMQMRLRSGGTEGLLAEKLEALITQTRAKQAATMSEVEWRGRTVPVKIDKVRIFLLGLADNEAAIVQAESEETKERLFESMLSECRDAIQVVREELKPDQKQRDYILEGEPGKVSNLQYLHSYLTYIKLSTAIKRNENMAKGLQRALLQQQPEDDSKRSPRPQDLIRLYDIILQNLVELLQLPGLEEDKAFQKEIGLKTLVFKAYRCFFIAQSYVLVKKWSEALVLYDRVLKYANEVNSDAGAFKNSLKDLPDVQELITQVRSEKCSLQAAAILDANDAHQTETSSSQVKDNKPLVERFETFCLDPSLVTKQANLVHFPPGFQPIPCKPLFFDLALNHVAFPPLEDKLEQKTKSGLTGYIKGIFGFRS
Chain of UniProt Q8TCT7 (Q8TCT7 whole entry, looked up): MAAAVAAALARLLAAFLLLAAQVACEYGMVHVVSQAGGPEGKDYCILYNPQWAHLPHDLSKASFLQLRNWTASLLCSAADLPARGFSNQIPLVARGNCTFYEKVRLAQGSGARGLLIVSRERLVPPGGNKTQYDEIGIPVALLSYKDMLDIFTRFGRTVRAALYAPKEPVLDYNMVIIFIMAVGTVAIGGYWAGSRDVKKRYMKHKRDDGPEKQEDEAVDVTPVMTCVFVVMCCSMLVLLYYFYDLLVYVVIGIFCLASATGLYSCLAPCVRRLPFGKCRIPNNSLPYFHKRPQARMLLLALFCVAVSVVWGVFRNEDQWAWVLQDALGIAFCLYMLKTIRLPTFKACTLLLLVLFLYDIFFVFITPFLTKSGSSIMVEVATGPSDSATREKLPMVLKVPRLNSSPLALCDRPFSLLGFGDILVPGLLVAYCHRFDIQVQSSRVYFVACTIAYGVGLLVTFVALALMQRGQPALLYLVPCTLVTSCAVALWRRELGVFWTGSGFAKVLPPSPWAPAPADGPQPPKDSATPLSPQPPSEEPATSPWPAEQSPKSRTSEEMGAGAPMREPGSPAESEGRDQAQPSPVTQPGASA
Chain of UniProt Q9NUY8 (Q9NUY8 whole entry, looked up): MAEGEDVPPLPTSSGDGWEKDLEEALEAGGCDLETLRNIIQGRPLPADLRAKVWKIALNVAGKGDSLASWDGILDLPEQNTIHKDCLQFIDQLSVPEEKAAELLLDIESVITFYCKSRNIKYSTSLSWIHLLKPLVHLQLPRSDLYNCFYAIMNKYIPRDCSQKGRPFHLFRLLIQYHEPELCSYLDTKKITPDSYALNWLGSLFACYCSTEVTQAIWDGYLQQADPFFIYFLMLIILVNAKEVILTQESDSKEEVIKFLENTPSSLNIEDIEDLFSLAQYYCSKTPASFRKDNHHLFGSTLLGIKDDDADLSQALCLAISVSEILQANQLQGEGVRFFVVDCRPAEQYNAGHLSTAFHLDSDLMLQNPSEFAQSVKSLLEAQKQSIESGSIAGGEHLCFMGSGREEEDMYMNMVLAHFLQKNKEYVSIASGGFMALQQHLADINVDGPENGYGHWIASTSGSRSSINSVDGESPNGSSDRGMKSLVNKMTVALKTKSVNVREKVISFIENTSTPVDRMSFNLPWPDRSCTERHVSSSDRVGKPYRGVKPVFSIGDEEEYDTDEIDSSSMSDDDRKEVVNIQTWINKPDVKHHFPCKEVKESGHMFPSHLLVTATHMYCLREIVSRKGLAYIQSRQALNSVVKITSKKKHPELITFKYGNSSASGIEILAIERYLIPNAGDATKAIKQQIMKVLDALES
Chain of UniProt Q92797 (Q92797 whole entry, looked up): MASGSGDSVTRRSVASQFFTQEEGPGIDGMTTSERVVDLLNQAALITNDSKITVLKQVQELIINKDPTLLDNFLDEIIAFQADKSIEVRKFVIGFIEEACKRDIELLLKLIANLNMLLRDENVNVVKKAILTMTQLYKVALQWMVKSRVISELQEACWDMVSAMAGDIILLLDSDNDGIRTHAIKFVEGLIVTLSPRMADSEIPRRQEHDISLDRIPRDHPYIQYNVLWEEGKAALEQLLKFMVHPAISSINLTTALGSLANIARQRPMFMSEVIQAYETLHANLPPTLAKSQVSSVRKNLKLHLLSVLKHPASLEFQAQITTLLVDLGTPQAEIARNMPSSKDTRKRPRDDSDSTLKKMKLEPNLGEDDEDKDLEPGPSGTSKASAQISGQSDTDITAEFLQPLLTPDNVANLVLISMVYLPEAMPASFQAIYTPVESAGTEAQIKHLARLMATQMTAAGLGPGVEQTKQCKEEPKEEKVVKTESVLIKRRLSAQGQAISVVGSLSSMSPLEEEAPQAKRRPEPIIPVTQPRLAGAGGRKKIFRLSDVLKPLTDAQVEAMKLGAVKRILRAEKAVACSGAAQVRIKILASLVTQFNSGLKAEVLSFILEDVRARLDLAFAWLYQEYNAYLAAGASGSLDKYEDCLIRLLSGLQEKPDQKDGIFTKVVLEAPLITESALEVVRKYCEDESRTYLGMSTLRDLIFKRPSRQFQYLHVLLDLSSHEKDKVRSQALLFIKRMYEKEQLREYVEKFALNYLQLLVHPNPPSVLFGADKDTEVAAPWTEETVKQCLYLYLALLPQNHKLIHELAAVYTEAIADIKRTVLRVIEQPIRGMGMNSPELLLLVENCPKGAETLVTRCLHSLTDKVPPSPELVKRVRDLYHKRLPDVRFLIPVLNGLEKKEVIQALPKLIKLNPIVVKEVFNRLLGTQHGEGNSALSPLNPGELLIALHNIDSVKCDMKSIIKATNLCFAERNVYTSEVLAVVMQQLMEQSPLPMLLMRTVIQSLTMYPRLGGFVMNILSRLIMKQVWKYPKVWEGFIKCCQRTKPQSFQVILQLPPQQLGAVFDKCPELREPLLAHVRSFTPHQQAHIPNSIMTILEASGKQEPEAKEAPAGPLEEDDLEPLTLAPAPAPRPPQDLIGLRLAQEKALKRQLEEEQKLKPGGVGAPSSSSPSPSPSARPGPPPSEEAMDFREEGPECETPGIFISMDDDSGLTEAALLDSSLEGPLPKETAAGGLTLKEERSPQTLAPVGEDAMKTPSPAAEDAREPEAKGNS
Chain of UniProt Q9UDY2 (Q9UDY2 whole entry, looked up): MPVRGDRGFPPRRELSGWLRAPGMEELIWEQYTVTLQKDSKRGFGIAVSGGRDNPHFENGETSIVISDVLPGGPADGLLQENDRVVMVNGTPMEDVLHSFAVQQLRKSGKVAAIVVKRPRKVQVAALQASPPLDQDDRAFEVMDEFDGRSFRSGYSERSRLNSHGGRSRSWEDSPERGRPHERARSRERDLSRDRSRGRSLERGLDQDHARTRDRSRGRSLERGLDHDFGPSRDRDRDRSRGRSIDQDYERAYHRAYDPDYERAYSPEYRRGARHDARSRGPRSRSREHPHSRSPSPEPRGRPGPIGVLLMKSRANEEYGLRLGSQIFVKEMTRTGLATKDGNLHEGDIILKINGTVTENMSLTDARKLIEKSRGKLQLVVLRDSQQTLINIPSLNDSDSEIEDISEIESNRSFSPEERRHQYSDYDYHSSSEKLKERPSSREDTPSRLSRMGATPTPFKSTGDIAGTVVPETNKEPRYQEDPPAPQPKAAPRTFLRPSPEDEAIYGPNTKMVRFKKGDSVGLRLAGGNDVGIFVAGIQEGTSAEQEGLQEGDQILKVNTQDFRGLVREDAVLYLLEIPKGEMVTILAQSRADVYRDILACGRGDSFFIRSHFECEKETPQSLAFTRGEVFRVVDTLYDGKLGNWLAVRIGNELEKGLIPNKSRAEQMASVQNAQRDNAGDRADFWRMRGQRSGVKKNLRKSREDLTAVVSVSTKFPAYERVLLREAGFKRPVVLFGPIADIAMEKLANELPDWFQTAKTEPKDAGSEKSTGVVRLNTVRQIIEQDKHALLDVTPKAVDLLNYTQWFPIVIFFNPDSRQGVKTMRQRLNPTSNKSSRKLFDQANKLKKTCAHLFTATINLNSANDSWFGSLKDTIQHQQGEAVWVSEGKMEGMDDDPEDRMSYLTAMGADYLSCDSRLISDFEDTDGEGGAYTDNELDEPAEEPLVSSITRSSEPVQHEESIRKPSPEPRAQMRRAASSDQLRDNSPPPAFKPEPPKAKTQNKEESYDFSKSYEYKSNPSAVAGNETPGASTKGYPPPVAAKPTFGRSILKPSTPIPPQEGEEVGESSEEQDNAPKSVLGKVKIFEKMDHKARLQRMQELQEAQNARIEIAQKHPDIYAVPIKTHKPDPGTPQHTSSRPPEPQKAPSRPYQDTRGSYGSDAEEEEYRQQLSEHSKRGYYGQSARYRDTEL
Chain of UniProt O00506 (O00506 whole entry, looked up): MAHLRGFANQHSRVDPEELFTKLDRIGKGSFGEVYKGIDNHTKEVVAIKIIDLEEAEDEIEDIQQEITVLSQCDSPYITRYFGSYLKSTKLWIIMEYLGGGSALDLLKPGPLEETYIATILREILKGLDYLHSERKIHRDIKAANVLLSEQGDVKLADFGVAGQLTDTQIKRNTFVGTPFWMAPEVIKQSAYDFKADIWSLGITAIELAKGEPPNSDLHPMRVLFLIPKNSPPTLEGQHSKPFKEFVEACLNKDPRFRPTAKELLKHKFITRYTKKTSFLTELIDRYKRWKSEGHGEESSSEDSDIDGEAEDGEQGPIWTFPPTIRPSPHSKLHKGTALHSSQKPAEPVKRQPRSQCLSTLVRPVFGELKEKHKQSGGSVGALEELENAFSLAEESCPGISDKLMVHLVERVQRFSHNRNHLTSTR
Chain of UniProt Q16629 (Q16629 whole entry, looked up): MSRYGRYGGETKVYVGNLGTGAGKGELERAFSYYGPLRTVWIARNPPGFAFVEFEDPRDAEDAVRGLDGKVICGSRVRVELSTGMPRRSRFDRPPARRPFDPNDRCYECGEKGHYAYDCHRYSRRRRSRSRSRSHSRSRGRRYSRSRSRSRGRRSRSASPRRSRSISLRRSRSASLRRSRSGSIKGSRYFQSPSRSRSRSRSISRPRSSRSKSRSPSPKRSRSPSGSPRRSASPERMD

Compound in one assay: Cc1nc(Nc2n[nH]c3c2CN(C(=O)N[C@H](CN(C)C)c2ccccc2)C3(C)C)c2sccc2n1
In words: log2 fold change, soluble protein after heating vs DMSO (PISA); higher = thermal stabilisation; K562 cells, 10 uM, 30 min; active = over 0.2 and 3.5 SD of the protein, either way, in both replicates (recomputed). In a few lines:
(§1)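 Values are thermal stability changes relative to control samples and are taken from duplicates. They are stated as log2 fold changes. Before quantification by TMTpro 16plex LC-MS/MS with equalised channel sums, K562 cells at 2×10^6 cells/mL were treated with 10 μM compound for 30 min, heated in aliquots for 3 min across 48°C-58°C, pooled, extracted in PBS with 0.5% NP-40 at 4°C, and centrifuged at 21,000xg for 90 min to give the soluble supernatant.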
On to SYF2 (UniProt O95926), for which the log2 fold change is 0.25 (inactive).
On the same count and under the same terms, the same measure for STK25 (UniProt O00506): 0.257 (active); for SYMPK (UniProt Q92797): -0.001 (inactive).
Same read-out and setting: the same measure for SP1 (UniProt P08047): -0.003 (inactive); for SSB (UniProt P05455): -0.125 (inactive).
Consider STARD3NL (UniProt O95772), for which the log2 fold change was 0.027 (inactive).
With SPG21 (UniProt Q9NZD8), the log2 fold change is -0.06 (inactive).
For SRP68 (UniProt Q9UHB9), the log2 fold change is -0.063 (inactive).
On the same count and under the same terms, the same measure for TJP2 isoform 7 (UniProt Q9UDY2): -0.207 (inactive); for SPPL2B (UniProt Q8TCT7): -0.006 (inactive); for SRSF7 (UniProt Q16629): -0.642 (active).
On the same count and under the same terms, the same measure for SNW1 (UniProt Q13573): 0.067 (inactive); for TBC1D23 (UniProt Q9NUY8): -0.032 (inactive); for SLC30A7 (UniProt Q8NEW0): 0.052 (inactive).

Compound in the next assay: Cc1nc(Nc2ncc(C(=O)Nc3c(C)cccc3Cl)s2)cc(N2CCN(CCO)CC2)n1 [dasatinib]
The description is as above. In a few lines: as §1
As for STAT5B (UniProt P51692), the log2 fold change is -0.443 (active).
Still for that read-out and setting: the same measure for STAT3 (UniProt P40763): -0.141 (inactive).
On to STAM2 (UniProt O75886), for which the log2 fold change was 0.044 (inactive).
Same read-out and setting: the same measure for TIAL1 isoform 2 (UniProt Q01085): -0.021 (inactive).
As for SLC38A9 (UniProt Q8NBW4), the log2 fold change is 0.094 (inactive).
Still for that read-out and setting: the same measure for STAT5A (UniProt P42229): -0.191 (inactive).
For SNX5 (UniProt Q9Y5X3), the log2 fold change was -0.169 (inactive).
Turning to SMARCE1 (UniProt Q969G3), the log2 fold change was -0.07 (inactive).
As for SRSF3 (UniProt P84103), the log2 fold change is 0.173 (inactive).
Same read-out and setting: the same measure for SMC5 (UniProt Q8IY18): 0.05 (inactive).
Still for that read-out and setting: the same measure for SNX1 (UniProt Q13596): -0.191 (inactive); for TARBP1 (UniProt Q13395): -0.058 (inactive).
On the same count and under the same terms, the same measure for STX17 (UniProt P56962): -0.027 (inactive).
SMARCAD1 isoform 2 (UniProt Q9H4L7): the log2 fold change is -0.131 (inactive).
The same measure, in the same setting: the same measure for TIMM10 (UniProt P62072): 0.114 (inactive); for SPCS2 (UniProt Q15005): 0 (inactive); for SMAP2 (UniProt Q8WU79): -0.135 (inactive).
In the case of TK1 (UniProt P04183), the log2 fold change is 0.032 (inactive).
Same read-out and setting: the same measure for TIMM44 (UniProt O43615): -0.192 (inactive); for TIMM29 (UniProt Q9BSF4): -0.031 (inactive).
On the same count and under the same terms, the same measure for SRI (UniProt P30626): 0.04 (inactive); for SORT1 (UniProt Q99523): 0.02 (inactive); for SLC7A6 (UniProt Q92536): 0.04 (inactive).
On the same count and under the same terms, the same measure for SYF2 (UniProt O95926): 0.119 (inactive).
As to STK25 (UniProt O00506), the log2 fold change is -0.133 (inactive).
As for SYMPK (UniProt Q92797), the log2 fold change was -0.156 (inactive).
Still for that read-out and setting: the same measure for SP1 (UniProt P08047): -0.005 (inactive).
The same measure, in the same setting: the same measure for SSB (UniProt P05455): -0.06 (inactive).
The same measure, in the same setting: the same measure for STARD3NL (UniProt O95772): 0.075 (inactive); for SPG21 (UniProt Q9NZD8): -0.087 (inactive); for SRP68 (UniProt Q9UHB9): -0.098 (inactive).
TJP2 isoform 7 (UniProt Q9UDY2): the log2 fold change is -0.191 (inactive).
The same measure, in the same setting: the same measure for SPPL2B (UniProt Q8TCT7): -0.066 (inactive); for SRSF7 (UniProt Q16629): 0.171 (inactive).
Same read-out and setting: the same measure for SNW1 (UniProt Q13573): 0.027 (inactive); for TBC1D23 (UniProt Q9NUY8): -0.155 (inactive); for SLC30A7 (UniProt Q8NEW0): 0.04 (inactive).

For the origin of these results see the supplement of paper PMC10849652.
